Assay outcomes (PubChem)
Apoferritin bind: binds horse apoferritin like a general anesthetic. apoferritin/1-aminoanthracene competitive binding, fluorescence. Potency, µM (highest dose often 77.5 µM), without a hit: at the highest dose activity change, negative = displacement, actives largely listed as inhibitors. 350,000 tested, 0.074% active. AID 485281; further: potency means the concentration at half of the fitted maximal effect; on the % scale 0 is the no-effect control and ±100 the full control effect; nearly all actives have a fitted effect of over 20% in size
Target sequence (P02791 2-175 limits assumed): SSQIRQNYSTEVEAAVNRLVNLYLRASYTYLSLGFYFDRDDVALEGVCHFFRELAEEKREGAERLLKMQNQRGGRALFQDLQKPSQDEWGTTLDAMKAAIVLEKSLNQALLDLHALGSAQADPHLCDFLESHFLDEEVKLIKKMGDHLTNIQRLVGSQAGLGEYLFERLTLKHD
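Horse-spleen apoferritin (10 uM) was mixed with 50% saturated 1-aminoanthracene in PBS, exposed to compounds for 10 min at room temperature, and read for fluorescence (ex 380 nm, em 535 nm). Competitive displacement was fitted with a four-parameter Hill equation.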
aSyn yeast inh: rescues yeast growth from alpha-synuclein toxicity; Yeast expressing alpha-synuclein, growth rescue, BacTiter-Glo, 24 h; Potency, µM (titrated, usually from 46.1 µM), for inactives: at the highest dose growth rescue (activation), actives largely listed as activators; 370,000 tested, 0.14% active; further: potency means the concentration at half of the fitted maximal effect; % of control where 0% means no effect; nearly all actives have a fitted effect of over 65% in size
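Screening used galactose-induced yeast with toxic alpha-synuclein levels, exposed to compound for 24 hr at 30 deg C. Cell growth, read with BacTiter-Glo luminescence, gave the measured signal.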
CCT chaperon mod: modulators of cytosolic chaperonin (CCT/TRiC) activity | purified chaperonin ATPase assay, HTRF ADP detection, 30 min | 360,000 tested, 0.3% active | AID 651819 | activity change, % (test concentration not listed), hits read low; in the data active means activity change below about -30%; further: on the % scale 0 is the no-effect control and ±100 the full control effect
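TRiC at 40 or 20 nM final (batch-dependent) in 30 mM Tris pH 7.4, 100 mM KCl, 5 mM MgCl2, 1 mM DTT, with compound at single 76 uM and 10 uM ATP, 30 min at 37 deg C. ADP detected by HTRF Transcreener, 665/615 ratio.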
Mito fusion yeast: inhibitors of mitochondrial division or activators of mitochondrial fusion | S. cerevisiae fusion-defective mutant growth rescue, CellTiterGlo 48 h | Potency, µM (top dose mostly 46.1 µM), for the others: top-dose growth rescue (activation), actives largely listed as activators | 320,000 tested, 0.23% active | AID 485298; further: potency means the concentration at half of the fitted maximal effect; % of control where 0% means no effect; nearly all actives have a fitted effect of over 45% in size
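Temperature-sensitive fusion-defective S. cerevisiae (e.g. fzo1-1, mgm1-5) were grown with compound in YPEG medium (3% ethanol, 3% glycerol) for 48 hours at 37C. Growth rescue was measured as viability by CellTiterGlo luminescence after 10 minutes at ambient.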
TDP43 rescue: TDP-43 toxicity inhibition in yeast; TDP-43 expressing yeast growth rescue, BacTiter-Glo, 24 h; Potency, µM (doses to about 46.1 µM), for inactives: at the highest dose growth rescue (activation), usual class: activators; 410,000 tested, 1.8% active; AID 652104; further: potency means the concentration at half of the fitted maximal effect; % of control where 0% means no effect; nearly all actives have a fitted effect of over 50% in size
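Galactose-induced TDP-43 yeast, OD600=0.02, compound pinned; 24 hr, 30 deg C; BacTiter-Glo luminescence for growth. Inhibitors of TDP-43 toxicity read as activators.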
Akt phos inh: Akt phosphorylation inhibition; Neuro2A IGF-stimulated pAkt S473 HTRF, 20 min; hits give low values; activity change, % for hits at 50 µM; 360,000 tested, 0.32% active; in the data active means activity change below about -80%; inconclusive means mostly about -51% to -80%; further: on the % scale 0 is the no-effect control and ±100 the full control effect
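Single-point screen (50 µM final compound) in Neuro2A cells stimulated 20 min with 6 nM IGF at 37 deg C. After lysis, Ser473-phosphorylated Akt read by HTRF (ex 330 nm, em 615/665 nm) as the 665/615 ratio.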
Starred values were filed as active, the others as inactive; i = inactive; ? = inconclusive; nt = no result shown; ! = not confirmed by another sample. Most compounds without a hit are left out; they make up all but 2.5% or so of the library. Unless noted, the call rests on the fitted dose curve; in most records, active means well fitted curve in the direction sought with a large enough effect; inconclusive means small, poorly fitted or top-dose-only effect, or another doubt; inactive means no such curve, though single readings can be large; an effect the other way counts as inactive or inconclusive.

SMILES	Apoferritin bind	aSyn yeast inh	CCT chaperon mod	Mito fusion yeast	TDP43 rescue	Akt phos inh
O=C(c1cccs1)N1CCN(c2nnc(-c3ccccc3)c3ccccc23)CC1	-14%	10%	2	27%	18µM*	i
O=S(=O)(c1cccc2nonc12)N1CCN(c2ccccc2F)CC1	-19%	6%	0	0%	19%	i
Cc1nc(N2CCCCC2)sc1C(=O)c1cccc([N+](=O)[O-])c1	?	-9%	0	2%	?	i
Cc1cccc(NC(=O)COc2ccccc2C(=O)Nc2ccccc2)c1	nt	1%	nt	nt	nt	nt
N#Cc1cc([N+](=O)[O-])c2sc(C(N)=O)[n+]([O-])c2c1	nt	-1%	nt	9%	nt	nt
COCCCNC(=S)N1CCN(c2nc(-c3ccccc3)cs2)CC1	-6%	-5%	-1	0%	35µM*	i
Cc1cc(Nc2ccc(Cl)cc2)n(-c2cccc(Cl)c2)n1	-16%	9%	1	?	22µM*	i
CCCCc1ccc(Nc2ncnc3nc[nH]c23)cc1	-11%	1%	1	12%	16µM*	i
O=c1ccc(-c2ccccc2)nn1Cc1ccc(F)cc1Cl	?	20%	1	?	32µM*!	i
C=CS(=O)(=O)c1c2cc(OC)ccc2nc2ccc(OC)cc12	nt	-42%	-5	nt	3.5µM*	i
O=C(Nc1cccn(Cc2c(Cl)cccc2Cl)c1=O)c1ccccc1Cl	-6%	-11%	1	9%	4µM*	i
Cc1ccc(F)cc1-c1ccc(C(=O)N=C(N)N)o1	-9%	nt	nt	nt	nt	nt
Cc1ccc(C)c(NC(=O)N2CCc3ccccc3C2)c1	?	3%	1	1%	20µM*	i
CC(C)c1ccc(C2=CC(c3cccc(Cl)c3)n3ncnc3N2)cc1 (stereo not drawn)	405%	nt	nt	nt	13µM*	nt
COc1ccc(CN(C(=O)c2ccc(-c3ccccc3)[nH]2)C(C(=O)NCC2CCCO2)c2ccc(C)o2)cc1 (stereo not drawn)	2%	27%	0	-16%	11µM*	i
COc1ccc(CNC2CCCc3ccccc32)c(OC)c1 (stereo not drawn)	-16%	-1%	1	-4%	-8%	i
O=C(CCl)NCc1cc(-c2ccc(Cl)cc2)no1	-17%	-8%	-1	-6%	10µM*	i
Cc1ccc(NC(=O)Cn2c(=O)n(CCCCC(=O)NCc3ccccc3Cl)c(=O)c3ccccc32)cc1	1%	nt	nt	nt	25%	nt
N/C(=N\C(=S)Nc1ccccc1)c1ccccc1	-1%	-11%	-2	-6%	?	i
COC(=O)c1ccccc1NC(=O)CCS(=O)(=O)c1nc(-c2ccc3c(c2)OCO3)cc(C(F)(F)F)n1	155%	nt	nt	nt	0%	nt
COC(=O)C1=CO[C@@H](C)[C@@H]2CN3CCc4c([nH]c5ccccc45)[C@@H]3C[C@H]12	-9%	nt	nt	nt	nt	nt
O=C1c2ccsc2SCCN1Cc1c(Cl)cccc1Cl	?	-3%	-2	7%	18%	i
